Source: PubChem BioAssay AID504441 (Broad Institute, 2011)
Hit rate of the full screen: of about 310,000 compounds, about 1,300 (0.42%) were called active. Only a selection was taken, and actives are over-represented in it overall. A number with no mark means an inactive call. Rule as the data show it: active = inhibition above about 50%; inactive = the rest.

Molecular target: Dual specificity tyrosine-phosphorylation-regulated kinase 1A (Rattus norvegicus) (UniProt Q63470)
Assay: inhibition of Dyrk1A kinase activity – biochemical, single point, plate reader, primary screen (AID 504441);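 also: plate controls were vehicle with enzyme for no effect and no enzyme for full effect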
Conditions: ADP-Glo luminescence, NFATc1 peptide, at 12.5 µM, active compounds read high

Compound | inhibition
O=C(Nc1cccc2ncccc12)c1ccc(-c2ccc(Cl)cc2Cl)o1 | 12.4%
CCOC(=O)Cn1c(=O)n(Cc2ccc(OC)cc2)c(=O)c2cccnc21 | 2.78%
NC(=O)c1ncn([C@@H]2O[C@H](CN=C3NS(=O)(=O)c4ccccc43)[C@@H](O)[C@H]2O)n1 | 3.02%
O=C(NCCc1ccccc1)C1CCN(S(=O)(=O)c2ccc(Br)s2)CC1 | 60.5% (active)
CCN(CC)S(=O)(=O)c1cccc(NC(=O)c2ccc(S(=O)(=O)N3CCCC3)cc2)c1 | 1.24%
O=C(NCC1CCCCC1)NCC1CCCCC1 | 7.91%
CCCCN(C(=O)CSCc1ccc(C)cc1)c1c(N)n(Cc2ccccc2)c(=O)[nH]c1=O | -1.45%
CN1c2ccc(C=O)c3c(C=O)ccc(c23)N(C)C1(C)C | 91.2% (active)
CCN(CC)c1ccc(NC(=O)CCc2nnc3ccc(N4CCCCC4)nn23)c(C)c1 | 59.6% (active)
Cc1cc(/C=N/Nc2ccc([N+](=O)[O-])cn2)c(C)n1-c1cccc(C(=O)O)c1 | 50.2% (active)
COc1cc2c(cc1OC)C1C(=O)c3cc(OS(C)(=O)=O)c(OC)cc3C1N(C)C2=O (stereo not given) | 3.14%
COc1ccccc1N(CC(=O)Nc1c(C)n(C)n(-c2ccccc2)c1=O)S(=O)(=O)c1ccccc1 | 8.43%
O=C1CCN(Cc2ccccc2)CCN1[C@H](CSc1ccccc1)c1ccccc1 | 7.38%
Cc1ccnc(NS(=O)(=O)c2ccc(NC(=O)c3oc4ccccc4c3C)cc2)n1 | 28.5%
C[C@@H]1O[C@@H](OC[C@H]2O[C@@H](Oc3c(-c4ccc(O)cc4)oc4cc(O)cc(O)c4c3=O)[C@H](O)[C@@H](O)[C@@H]2O)[C@H](O)[C@H](O)[C@H]1O | 66.5% (active)
CCOC(=O)c1ccccc1OC(=O)Oc1ccccc1C(=O)OCC | 4.02%
COc1cc(C2c3cc4c(cc3C(O)C3COC(=O)C23)OCO4)cc(OC)c1OC (stereo not given) | 0.167%
O=C1OCC2=C1C(c1ccc(Cl)cc1)c1cc3c(cc1O2)OCO3 (stereo not given) | -1.45%
c1ccc(C(=NNc2nc3ccccc3s2)c2ccccn2)cc1 | 12.7%
Nc1nc(SCc2ccc([N+](=O)[O-])cc2)c2ncn(C3OC(CO)C(O)C3O)c2n1 (stereo not given) | 56.9% (active)
O=C(NN=Cc1ccccc1O)NN=Cc1ccccc1O | 6.12%
COc1ccc2oc(N)nc2c1 | 7.05%
O=C(NCCC1=CCCCC1)c1ccc(-n2cncn2)cc1 | 4.88%

Compound | inhibition
C[C@H]1CN([C@@H](C)CO)C(=O)Cc2cc(NC(=O)Cc3ccccc3)ccc2O[C@H]1CN(C)S(=O)(=O)c1cccs1 | -0.989%
CSc1ncnc2c1ncn2CC(=O)C1CCC2C3CCC4=CC(=O)CCC4(C)C3CCC12C (stereo not given) | 5.41%
CN(C)C(=S)N=c1ssc(=S)n1Cc1ccco1 | 0.385%
COC[C@@H]1NS(=O)(=O)c2ccc(Br)cc2O[C@H]1c1ccccc1 | 7.26%
Cc1ccc(-n2c(C)cc(/C=N/Nc3ccc([N+](=O)[O-])cn3)c2C)c(C)c1 | -4.85%
Nc1nonc1-n1nnc(C(=O)N/N=C/c2ccccc2O)c1CN1CCCC1 | 14.8%
CC/C(=C(/c1ccccc1)c1ccc(OCC[N+](C)(C)C)cc1)c1ccccc1 | 7.18%
COC(=O)C1=C(C)N(Cc2ccccc2)C(=NCCCOC(C)C)N[C@H]1c1ccccc1 | -6.8%
CCOCCCNC(=O)C(NC(=O)c1ccc(=O)[nH]c1)c1ccc(C)cc1 (stereo not given) | 4%
CC(=O)OC1CCC2C3CCC4=C(CC(F)C(=O)C4)C3CCC12C (stereo not given) | -2.02%
O=[N+]([O-])c1cc(Br)c(O)c(/C=N/Nc2nc3ccccc3s2)c1 | 32.7%
CN(C(=O)c1cccc(NC(=O)Cc2ccc(NC(=O)C3CCCN(C(=O)C4CCCC4)C3)cc2)c1)C1CCC1 (stereo not given) | 2.93%
O=C1N=C(N2CCCC2)S/C1=C\c1cccc(Br)c1 | -2.99%
COc1ccc2oc(N)c(C=O)c(=O)c2c1 | 59.5% (active)
C[n+]1cccc(C(=O)O)c1 | 0.48%
COc1ccc(NC(=O)CCN2C(=O)/C(=C/c3ccc4c(c3)OCO4)SC2=S)cc1 | -2.32%
CN(CCc1ccccc1)C(=O)c1cccc(NC(=O)Cc2cccc(NC(=O)C3CCCN(C(=O)C4CCC4)C3)c2)c1 (stereo not given) | -0.693%
COc1ccc(N=C2C=CC(=O)O2)cc1 | 7.98%
c1coc(CNc2ncnc3ccccc23)c1 | 6.44%
CC(=O)OCC1(O)CC23CCC4c5ccoc5CCC4(C)C2CCC1C3 (stereo not given) | 7.82%
O=C(Nc1ccc(S(=O)(=O)N2CCOCC2)cc1)C1CCN(S(=O)(=O)c2ccc(Cl)cc2)CC1 | 7.12%
CCOC(=O)Cn1c(-c2cccnc2Cl)nc2ccccc21 | 80.1% (active)
CCOC(=O)C1C(c2ccc(O)cc2)NC(=O)NC1(O)C(F)(F)F (stereo not given) | 2.32%

Compound | inhibition
O=[N+]([O-])c1ccc(COc2ccccc2CN2CCOCC2)cc1 | 4.81%
COC1=CC(=O)OC(C)(c2ccccc2)C1 (stereo not given) | 1.06%
COc1cc(OC)cc(-c2cc3ccc(F)cc3cn2)c1 | 13.1%
Cc1nc(Nc2ccccc2C)c2cnn(C)c2n1 | -5.25%
O=C1NC(=O)C(CCc2ccccc2)(c2ccccc2)N1 (stereo not given) | -4.85%
O=[N+]([O-])c1ccccc1/C=N/n1c(COc2ccccc2)n[nH]c1=S | -1.54%
CC(=NNC(=S)N1CCCCCC1)c1ccccn1 | 0.973%
COc1cccc2cc(-c3cc(=O)oc4cc(C)c(O)cc34)oc12 | -4.38%
Oc1[nH]c2ccccc2c1N=Nc1c(F)c(F)c(F)c(F)c1F | 4.41%
C=C(C)Cn1c(N2CCN(CC)CC2)nc2c1c(=O)[nH]c(=O)n2C | 55.9% (active)
Cc1ccc(S(=O)(=O)N2CCN(C(=O)COC(=O)/C=C/c3cccc(Cl)c3)CC2)c(C)c1 | 2.98%
O=C1/C(=C/c2ccc3c(c2)OCO3)Oc2cc(OCC(=O)N3CC(O)C[C@H]3C(=O)O)ccc21 (stereo not given in full) | 70.2% (active)
Oc1ccccc1/C=N/n1c(-c2cccs2)n[nH]c1=S | -4.73%
NC(CSC1(c2ccccc2)c2ccccc2-c2ccccc21)C(=O)O (stereo not given) | -0.913%
COc1ccc(Nc2ccc3ccccc3c2)cc1 | -0.0929%
CC1CN(c2nc(Nc3ccccc3)nc(N)c2[N+](=O)[O-])CC(C)O1 (stereo not given) | 42%
O=C(c1cccc(S(=O)(=O)N2CCCCCC2)c1)N1CCN(Cc2ccccc2)CC1 | -0.662%
O=C1C2C3C=CC(C3)C2C(=O)N1c1ncc([N+](=O)[O-])s1 (stereo not given) | -1.64%
O=C(O)c1cc(Cl)c(Cl)cc1C(=O)Nc1cccc2ncccc12 | 31.9%
N#CCc1c[nH]c2ccc([N+](=O)[O-])cc12 | 20%
CCN1C[C@@H]2[C@@H]3C(=O)N(Cc4ccccc4)C(=O)[C@@H]3[C@](C)(C1=O)N2C(=O)c1ccc(C(C)(C)C)cc1 | -5.8%
CCCN(CC(=O)Nc1ccccc1C)C(=O)c1ccc(OCC(=O)N2CCOCC2)c(OCC)c1 | -7.61%
COc1ccc(S(=O)(=O)N(C)C[C@H]2Oc3ccc(NS(=O)(=O)c4cccs4)cc3CC(=O)N([C@H](C)CO)C[C@H]2C)cc1 | 55.4% (active)

Compound | inhibition
NN=C(NN=Cc1ccccc1)c1ccccc1 | -4.79%
CCN1C(=NCCc2cccnc2)N[C@@H](c2ccccc2)[C@H](C(=O)OC)[C@H]1C | -12.5%
O=c1c2ccccc2ncn1CCc1ccncc1 | 7.95%
O=[N+]([O-])c1ccc(NCCCN2CCOCC2)c(Cl)c1 | 0.781%
CC(=O)Nc1cccc(-c2cnc3ccccc3n2)c1 | 50.4% (active)
CCCN(C(=O)COC(=O)CNS(=O)(=O)c1ccc(NC(C)=O)cc1)C1CCS(=O)(=O)C1 (stereo not given) | 7.58%
CCn1c(NC(=O)c2ccccc2)c(-c2cccs2)c(=O)c2ccccc21 | 65.9% (active)
O=C(OC12CC3CC(CC(C3)C1)C2)c1ccc(NCc2cc(O)ccc2O)cc1 | 1.7%
O=C(Cc1ccc(S(=O)(=O)N2CCOCC2)s1)Nc1ccc(Br)c(C(F)(F)F)c1 | 0.772%
CC(C)Cn1cnc2c(SCc3ccc(Cl)cc3)nc(N)nc21 | 7.52%
CN1C(c2ccc(F)cc2)=CS/C1=C(/C#N)c1nnc2n1-c1ccccc1SC2 | -1.31%
CC(C)c1ccc(C=NNc2ccc([N+](=O)[O-])cn2)cc1 | -3.91%
COc1ccc(CCC(=O)Nc2ccc(Cl)c(S(=O)(=O)N3CCOCC3)c2)cc1OC | -1.66%
COc1ccc(C(CNC(=O)c2cccc(S(=O)(=O)Nc3ccc(Br)cc3)c2)N(C)C)cc1 (stereo not given) | -0.345%
CCc1cc2c(N3CCN(c4nnc(CC)s4)CC3)ncnc2s1 | 25.4%
CCOC(=O)c1cccc(NC(=O)CCc2nnc3ccc(N4CCOCC4)nn23)c1 | 2.86%
O=C(NC(Nc1nc2ccc([N+](=O)[O-])cc2s1)(C(F)(F)F)C(F)(F)F)c1ccccc1 | 73.9% (active)
COC(=O)C(C)Oc1ccc2c(c1)O/C(=C\c1cccc(Br)c1)C2=O (stereo not given) | -2.95%
O=C(COC(=O)c1ccc(F)cc1)Nc1ccc2c(c1)OCO2 | -0.789%
Nc1nonc1-n1nnc(C(=O)N/N=C\c2ccncc2)c1CN1CCCCC1 | 77.4% (active)
CN1C(=O)/C(=C\c2ccc(-c3ccccc3)o2)SC1=S | -4.31%
